HT1080 IDH1KD tx: kills HT-1080 cells with IDH1 knockdown | Potency, µM (titrated, usually from 46.1 µM), without a hit: at the top dose activity, negative = toxicity, usual class: cytotoxic | 360,000 tested, 2% active | HT-1080 IDH1 knockdown viability, ATP luminescence, 48 h;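 further: potency means the concentration at half of the fitted maximal effect; 0% = DMSO wells and -100% = cell-free medium wells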
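Assay cells: HT-1080 with IDH1 knockdown, 750 per well, RPMI/5% FBS. Exposure: 48 h at 37 °C following 2 h pre-incubation. Read: CellTiter-Glo luminescence; fitted concentration-response, curve class assigned.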
HT1080NT lethal: kills 2HG-producing HT-1080-NT fibrosarcoma cells. AID 686970. HT-1080-NT fibrosarcoma viability, CellTiter-Glo ATP luminescence, 48 h. Potency, µM (titrated, usually from 46.1 µM), for inactives: top-dose activity, negative = less viability, most hits filed as cytotoxic. 360,000 tested, 1.6% active;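 further: NT is the 2HG producing partner of a matched IDH1 knockdown line; potency means the concentration at half of the fitted maximal effect; 0% = DMSO-treated cells and -100% = media-only wells without cells; nearly all actives have a fitted effect of over 55% in size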
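Compounds were tested in concentration-response format on HT-1080-NT cells for 48 hours at 37 degrees C. Cell viability came from CellTiter-Glo luminescence; curves were classified by r2, response magnitude and activity.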
uPA surface inh: blocks generation of uPA at the cell surface. cell surface uPA generation assay, qHTS. Potency, µM (doses to about 38.3 µM), without a hit: at the top dose activity change, negative = inhibition, actives largely listed as inhibitors. 330,000 tested, 0.31% active. AID 540303; active means well fitted inhibition curve with a large enough effect; inconclusive means small, poorly fitted or top-dose-only effect; inactive means no such curve, though single readings can be large or run the other way; tested in mouse RAW 264.7 cells; further: potency means the concentration at half of the fitted maximal effect; nearly all actives have a fitted effect of over 55% in size
DT40 TDP1 no CPT: qHTS for Inhibitors of human tyrosyl-DNA phosphodiesterase 1 (TDP1): qHTS in cells in absence of CPT; Potency, µM (series often up to 46.2 µM), for inactives: top-dose activity change, negative = growth inhibition, hits mostly inhibitors; DT40 Tdp1-/- hTDP1 cells, no CPT, ATP luminescence, 48 h; AID 686978, 2013; 420,000 tested, 15% active; further: potency means the concentration at half of the fitted maximal effect; nearly all actives have a fitted effect of over 55% in size
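Compound effects on proliferation are scored in DT40 Tdp1-/-;hTDP1 cells in the absence of CPT. ATP levels (CellTiter-Glo luminescence) are recorded after a ≥48 hr, 37 °C incubation.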
TDP1 cell CPT: DT40-hTDP1 cell growth loss with CPT | Potency, µM (titrated, usually from 46.2 µM), for inactives: top-dose activity change, negative = growth inhibition, most hits filed as inhibitors | 420,000 tested, 12% active | chicken DT40 Tdp1-/-;hTDP1 cells + 20 nM CPT, ATP luminescence, 48 h; further: potency means the concentration at half of the fitted maximal effect; nearly all actives have a fitted effect of over 55% in size
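Chicken DT40 Tdp1-/- cells complemented with human TDP1, 400 cells/well, exposed to compounds plus 20 nM camptothecin for at least 48 h at 37 C; viability read as ATP content by CellTiter-Glo luminescence.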
IL-1B inflam inh: inhibitors of inflammasome signaling (IL-1 beta secretion) | THP-1 LPS/ATP IL-1B secretion, AlphaLISA, 16 h; stronger effect = lower value | activity change, % at 57.5 µM | 360,000 tested, 4.7% active | AID 743279; in the data active means activity change below about -50%; inconclusive means mostly about -30% to -49%
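THP-1 cells pretreated 1 hr with compounds (up to 57.5 uM final), then stimulated with LPS (250 ng/mL final) plus ATP (1.25 mM final); secreted IL-1B measured by AlphaLISA after 16 hr, decreased signal indicating inhibition.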
Numbers without * were called inactive; ? = inconclusive; . = no result given. The list is not random: actives were taken first. Their share in the collection is about 19%. Unless noted, the call rests on the fitted dose curve; in most records, active means well fitted curve in the direction sought with a large enough effect; inconclusive means small, poorly fitted or top-dose-only effect, or another doubt; inactive means no such curve, though single readings can be large; an effect the other way counts as inactive or inconclusive. Unless noted, on the % scale 0 is the no-effect control and ±100 the full control effect.

SMILES	HT1080 IDH1KD tx	HT1080NT lethal	uPA surface inh	DT40 TDP1 no CPT	TDP1 cell CPT	IL-1B inflam inh
CC(C)=CCC[C@H](C)C[C@@H]1CC2=C(C(=O)OC(C)(C)O2)[C@@H](c2ccc(F)cc2)O1	3%	13%	.	16µM*	?	0
O=[N+]([O-])c1ccc(C=Nc2ccccc2)cc1	3%	-21%	.	?	?	-21
CCc1cc(C(=O)NCC(c2ccco2)N2CCCCC2)sc1C (configuration not stated)	-3%	-3%	4%	15µM*	?	1
O=c1ccn(C2CCCO2)c(=O)[nH]1 (configuration not stated)	10%	12%	1%	15µM*	-29%	-1
CCS(=O)(=O)N1CCc2cc(C(=O)Nc3cc(Cl)ccc3C)ccc21	.	.	.	23µM*	29µM*	.
COc1cc(C(=O)NNC(=S)NC(=O)c2ccccc2C)cc(OC)c1OC	?	-24%	-1%	?	16µM*	-2
O=C(Nc1ccc(Oc2ccccc2)cc1)c1ccc2nc([C@@H]3O[C@H](CO)[C@H](O)[C@H](O)[C@H]3O)[nH]c2c1	?	?	.	6%	2%	52
CN(C)CC/C=C1/c2ccccc2COc2ccc(CC(=O)O)cc21	1%	-2%	12%	1%	15%	14
Cc1cc(C(O)c2ncc(-c3ccc(Oc4ccccc4)cc3)[nH]2)ccc1F (configuration not stated)	10µM*	18µM*	.	?	18µM*	-53*
O=C(OC1C[C@@H]2CC3C[C@H](C1)N2CC3=O)c1c[nH]c2ccccc12 (some centres not stated)	.	.	.	21µM*	?	.
CCOc1ccc(OCC)c(NC(=O)C2CCN(S(=O)(=O)c3cn(C)cn3)CC2)c1	.	.	.	-3%	10%	.
COc1ccc(C(=O)NCc2nnnn2-c2ccc(C)c(C)c2)cc1	.	.	.	-27%	?	.
CCCCN(CC)CCNC(=O)c1cc2c(=O)n(C)c3ccccc3c2s1	?	?	1%	23µM*	?	-86*
O=C1C2CC=CCC2C(=O)N1Nc1ccccc1 (configuration not stated)	?	21µM*	1%	-8%	13%	12
Cc1ccc(C(C(=O)NC2CCCCC2)N(C(=O)c2csnn2)C2CC2)cc1 (configuration not stated)	-12%	6%	1%	?	?	6
O=C(c1ccncc1)N1CCC2(CCCN(Cc3ccncc3)C2)CC1	.	.	.	-12%	4%	.
O=C(c1sc2ccccc2c1Cl)N(Cc1ccco1)C1CCS(=O)(=O)C1 (configuration not stated)	-13%	3%	.	26µM*	?	7
Cn1c(=O)c(C(=O)NC2CCCCCC2)c(O)c2ccccc21	4%	7%	18%	-17%	-6%	32
O=C(NC1CCCCC1)c1c(O)nc2sccn2c1=O	-12%	-28%	-5%	?	?	19
Oc1[nH]c2ccccc2c1N=NC(=S)NCC1CCCO1 (configuration not stated)	-5%	1%	-5%	?	?	?
CC(C)(C)NC(=O)CON=C1c2ccccc2-c2ccccc21	-1%	-1%	22%	23µM*	23µM*	?
COc1ccc(-n2c(C)c(C(C)=O)c3cc(OCC(N)=O)ccc32)cc1	-9%	-7%	2%	?	?	-16
CCn1c(=NC(=O)C2COc3ccccc3O2)sc2c(OC)ccc(OC)c21 (configuration not stated)	4%	?	1%	15µM*	?	-22
O=C(Nc1cccc(F)c1)C1CCCN(S(=O)(=O)c2ccc(-n3cnnn3)cc2)C1 (configuration not stated)	-1%	-27%	0%	-15%	-3%	-21
